Measurements published in PubChem BioAssay (NCI).
About 79,000 compounds went through this panel and 15% of them were active in at least one assay; those are over-represented in the sample as a whole. Active and inactive are the calls of the source. Cut-off read from the data, not from the text of the source: active = growth inhibition above about 70%; inactive = the rest.

Legend:
[1] = NCI Yeast Anticancer Drug Screen. Data for the rad50 strain (AID 155);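 note: 0% = growth of vehicle-only cultures of the same strain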; conditions: S. cerevisiae rad50 strain growth inhibition, active compounds read high; at 50.0 µM unless noted
Outline: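 Readout: growth inhibition relative to vehicle-treated cultures. Compound exposure was carried out in a genetically defined yeast strain deficient in DNA damage repair.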

[2] = NCI Yeast Anticancer Drug Screen. Data for the mec2-1 strain (AID 157); conditions: S. cerevisiae mec2-1 strain, active compounds read high; at 50.0 µM unless noted
Outline: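 Test agents were screened against the mec2-1 yeast strain, with defined DNA repair or cell cycle alteration. Growth was scored as inhibition against vehicle-only controls.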

[3] = NCI Yeast Anticancer Drug Screen. Data for the sgs1 mgt1 strain (AID 161);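 note: 0% = growth of cultures given vehicle only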; conditions: S. cerevisiae sgs1 mgt1 strain, active compounds read high; at 50.0 µM unless noted
Outline: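 Test agents were incubated with a DNA-repair-mutant yeast strain. Growth was then read and compared against vehicle-treated controls.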

[4] = NCI Yeast Anticancer Drug Screen. Data for the cln2 rad14 strain (AID 165);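 note: 0% = growth equal to vehicle treated cultures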; conditions: S. cerevisiae cln2 rad14 strain, active compounds read high; at 50.0 µM unless noted
Outline: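 Growth of compound-exposed yeast (cln2 rad14 genotype) measured and expressed as inhibition relative to vehicle.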

[5] = NCI Yeast Anticancer Drug Screen. Data for the bub3 strain (AID 167); conditions: S. cerevisiae bub3 mutant strain, active compounds read high; at 50.0 µM unless noted
Outline: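 Readout: yeast growth inhibition, expressed relative to vehicle-only wells. The test organism is a mutant strain from a panel with lesions in DNA repair or checkpoint genes.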

[6] = NCI Yeast Anticancer Drug Screen. Data for the mlh1 rad18 strain (AID 175); conditions: S. cerevisiae mlh1 rad18 strain growth inhibition, active compounds read high; at 50.0 µM unless noted
Outline: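 In this whole-cell yeast screen, a strain with altered DNA damage repair is challenged with compound, and its growth is measured against matched vehicle-treated controls.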

Measured: growth inhibition

CN1CCc2nc[nH]c2C1
inactive: [1] 17.2% | [2] -4.95% | [3] 3.2% | [4] 10.1% | [5] 6.4% | [6] 10.1%

C/C(=N/NC(N)=S)c1c(C)[nH]c2ccccc12
inactive: [1] 3.1% | [2] 10.2% | [3] -7.7% | [4] -78.8% | [5] -45% | [6] 0.95%

COc1cc(C2c3cc4c(c(OC)c3CC3COC(=O)[C@@H]32)OCO4)cc(OC)c1O (stereo not given in full)
active: [1] 85.9% | [2] 86.2% | [3] 80.5% | [4] 76.3% | [5] 82.8% | [6] 87.7%

CCCCCCCc1nc(CCCCCCC)nc(CCCCCCC)n1
inactive: [1] 1.05% | [2] 12.9% | [3] 6% | [4] -15.1% | [5] 19.8% | [6] 12.6%

CCSC1C(O)C(CO)OC1n1cnc2c(=S)nc[nH]c21 (stereo not given)
inactive: [1] -3.65% | [2] -28.7% | [3] -2% | [4] 2.6% | [5] 5% | [6] 0.2%

N#CNc1nc(N)c(-c2ccc(Cl)cc2)c(C(=O)Nc2nccs2)n1
inactive: [1] -8.85% | [2] -10.9% | [3] 3.25% | [4] 1.5% | [5] -7.75% | [6] -12.6%

CC1=NC(C)(C)N(O)C1(C)C
inactive: [1] -21.9% | [2] -4.3% | [3] -3.05% | [4] -0.8% | [5] -9% | [6] -53.5%

COc1ccc(C=O)c(Cl)c1OC
inactive: [1] 26.8% | [2] 14.4% | [3] 0.95% | [4] 6.55% | [5] -7.85% | [6] -16.8%

CC(C)(CBr)CC(=O)NC1CCCCC1
inactive: [1] -22% | [2] 5.8% | [3] 3.3% | [4] 1.8% | [5] 10.2% | [6] 50%

CCOP(=O)(OCC)C(C)(CC)N/C(=N/C(NC(C)=O)(C(F)(F)F)C(F)(F)F)NC1=NC(C(F)(F)F)(C(F)(F)F)N=C(C(F)(F)F)O1 (stereo not given)
inactive: [1] 1.65% | [2] 4.65% | [3] -26.8% | [4] 5.3% | [5] -3.1% | [6] -34.1%

Cc1cc(C(C)(C)C)cc(CNC2CCCCC2)c1O
inactive: [1] -4.35% | [2] -27.4% | [3] -25.4% | [4] -18% | [5] -35.2% | [6] 10.2%

N#CCCC(C#N)(CCC#N)C(N)=O
inactive: [1] 11.9% | [2] -18% | [3] -2.6% | [4] -49.6% | [5] 5.2% | [6] 1.55%

O=[N+]([O-])c1cccc(/C=N/Nc2ccc(S(=O)(=O)O)cc2)c1
inactive: [1] 18.6% | [2] 19.3% | [3] -1.9% | [4] 2.5% | [5] 12.7% | [6] 39.2%

CC(=O)N(C)c1ccc(NC(=O)C2CCCCC2C(=O)O)cc1 (stereo not given)
inactive: [1] 6.95% | [2] 8.6% | [3] 6.2% | [4] 3.65% | [5] 22.2% | [6] -14.2%

CC1=NN(c2ccc(S(=O)(=O)O)cc2)C(=O)C1N=Nc1ccc(-c2ccc(N=Nc3ccc(O)c(C(=O)O)c3)c(C)c2)cc1C (stereo not given)
inactive: [1] 17.6% | [2] 20.9% | [3] 17.3% | [4] 17.1% | [5] 23.4% | [6] 30.7%

COCc1cccc2ccnc(COC)c12
inactive: [1] -8.2% | [2] 2.45% | [3] 5.95% | [4] 9.4% | [5] -8.35% | [6] 5.25%

CC(=O)CC(=O)ON(C)C(=O)Cc1ccccc1
inactive: [1] 29.6% | [2] 15.2% | [3] -2.75% | [4] -4.4% | [5] -6.1% | [6] -8.35%

C=CCCn1nc(-c2ccccc2)oc1=O
inactive: [1] -8.35% | [2] -28.5% | [3] -19.2% | [4] -2.75% | [5] -26.9% | [6] 6.1%

O=C(NCC1CC1)c1cccs1
inactive: [1] -41.4% | [2] -50.9% | [3] -18.9% | [4] -23.6% | [5] -21.6% | [6] -50.4%

C=CCOC(=O)C(C)OC(=O)CCC(=O)OC(C)C(=O)OCC=C (stereo not given)
inactive: [1] 5.35% | [2] 4.3% | [3] 4.35% | [4] 3.95% | [5] 6.15% | [6] 4.85%
